Reference: PubChem BioAssay
Values without a mark were called inactive. For part of these data: Results with a measured potency or affinity are listed apart. Calls of active or inactive are those of the source. Unless noted, the rule behind the calls is not given here.

Experiments:
[1] = antimalarial activity against Dd2 strain (AID 2302;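 active = growth inhibition above 50% at the single 2 µM test dose, taken to imply half-maximal potency below 2 µM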;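 note: 0% = DMSO untreated growth and 100% = chloroquine plus artemisinin killed control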); settings: P. falciparum Dd2 in RBCs, LDH growth readout, 72 h; at 2 µM; hits give high values
[2] = HepG2 cytotoxicity, primary screen, cytotoxicity control for P. falciparum antimalarial project, cell-based, ATP luminescence (AID 2303;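 active = inhibition above 50%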;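 note: 0% = DMSO wells and 100% = digitonin-killed cells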); settings: HepG2 viability, 24-48 h, at 10 µM, hits give high values
[3] = target: L-lactate dehydrogenase (Plasmodium falciparum (isolate CDC / Honduras)) (UniProt Q27743); assay: PfLDH activity inhibition – cell lysate, 3D7 strain, counter-screen for P. falciparum growth inhibition project (AID 2304);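 note: 0% = vehicle and 100% = reference inhibitor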; settings: P. falciparum 3D7 crude extract, LDH APAD/NBT absorbance; at 2 µM; hits give high values
[4] = inhibition of 3D7 malaria parasite growth – strain 3D7 (AID 2306);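 note: 0% = DMSO wells and 100% = chloroquine plus artemisinin control wells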; settings: P. falciparum 3D7 erythrocytic growth, LDH absorbance, 72 h; at 2 µM; hits give high values
[5] = target: Calcium-dependent protein kinase 1 (Plasmodium falciparum (isolate 3D7)) (UniProt P62344); assay: PfCDPK1 kinase inhibitors, biochemical, TCAMS library (AID 1159585; cut-off not given, nearly all actives have IC50 up to about 0.98 µM;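 note: inhibitors leave more ATP so luminescence rises with inhibition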); settings: recombinant PfCDPK1, Kinase-Glo ATP depletion luminescence
[6] = target: Plasmodium falciparum protein kinase 6 (PK6, PF3D7_1337100) (UniProt Q8IDW1); assay: PfPK6 kinase inhibitors, biochemical, TCAMS library (AID 1159586); settings: recombinant PfPK6, Kinase-Glo ATP depletion luminescence
[7] = target: Protein kinase 7 (PK7), Plasmodium falciparum 3D7 (PF3D7_0213400) (UniProt Q7YTF7); assay: inhibition of Plasmodium PK7 catalytic activity – biochemical, TCAMS antimalarial set, Kinase-Glo luminescence (AID 1159587); settings: recombinant PfPK7, Kinase-Glo ATP depletion luminescence
[8] = target: Calcium-dependent protein kinase 4 (Plasmodium falciparum (isolate 3D7)) (UniProt Q8IBS5); assay: PfCDPK4 kinase inhibitors, biochemical, TCAMS library (AID 1159588; cut-off not given, nearly all actives have IC50 up to about 0.91 µM); settings: recombinant PfCDPK4, Kinase-Glo ATP depletion luminescence
Sequence of Calcium-dependent protein kinase 4 (Plasmodium falciparum (isolate 3D7)) (Q8IBS5 whole entry, looked up): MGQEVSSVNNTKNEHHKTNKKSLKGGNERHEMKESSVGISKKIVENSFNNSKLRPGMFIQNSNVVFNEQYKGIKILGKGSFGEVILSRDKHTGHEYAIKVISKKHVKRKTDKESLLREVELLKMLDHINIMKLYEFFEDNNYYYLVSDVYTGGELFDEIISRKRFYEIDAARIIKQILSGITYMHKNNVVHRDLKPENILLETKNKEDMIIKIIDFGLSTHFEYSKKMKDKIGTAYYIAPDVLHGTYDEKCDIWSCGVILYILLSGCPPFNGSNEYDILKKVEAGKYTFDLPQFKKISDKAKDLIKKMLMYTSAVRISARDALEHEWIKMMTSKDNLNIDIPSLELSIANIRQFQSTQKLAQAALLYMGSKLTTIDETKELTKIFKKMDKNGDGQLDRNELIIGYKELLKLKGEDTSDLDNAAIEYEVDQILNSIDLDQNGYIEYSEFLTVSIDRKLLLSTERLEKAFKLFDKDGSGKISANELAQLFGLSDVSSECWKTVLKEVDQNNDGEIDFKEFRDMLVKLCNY

Sequence of Calcium-dependent protein kinase 1 (Plasmodium falciparum (isolate 3D7)) (P62344 whole entry, looked up): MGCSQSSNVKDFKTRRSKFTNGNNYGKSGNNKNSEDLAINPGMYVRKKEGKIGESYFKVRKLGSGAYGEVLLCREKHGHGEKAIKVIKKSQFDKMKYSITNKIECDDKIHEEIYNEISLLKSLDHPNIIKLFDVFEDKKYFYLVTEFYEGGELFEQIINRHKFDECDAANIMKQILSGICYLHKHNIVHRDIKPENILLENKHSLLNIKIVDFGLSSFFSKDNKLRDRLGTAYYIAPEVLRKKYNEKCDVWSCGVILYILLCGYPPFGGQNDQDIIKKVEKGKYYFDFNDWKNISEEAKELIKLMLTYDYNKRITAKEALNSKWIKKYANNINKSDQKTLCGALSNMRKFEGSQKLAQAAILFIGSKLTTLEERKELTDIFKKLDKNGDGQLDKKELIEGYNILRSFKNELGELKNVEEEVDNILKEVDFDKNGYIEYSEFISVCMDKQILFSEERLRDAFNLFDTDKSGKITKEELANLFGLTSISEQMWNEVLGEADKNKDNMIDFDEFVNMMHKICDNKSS
Sequence of L-lactate dehydrogenase (Plasmodium falciparum (isolate CDC / Honduras)) (Q27743 whole entry, looked up): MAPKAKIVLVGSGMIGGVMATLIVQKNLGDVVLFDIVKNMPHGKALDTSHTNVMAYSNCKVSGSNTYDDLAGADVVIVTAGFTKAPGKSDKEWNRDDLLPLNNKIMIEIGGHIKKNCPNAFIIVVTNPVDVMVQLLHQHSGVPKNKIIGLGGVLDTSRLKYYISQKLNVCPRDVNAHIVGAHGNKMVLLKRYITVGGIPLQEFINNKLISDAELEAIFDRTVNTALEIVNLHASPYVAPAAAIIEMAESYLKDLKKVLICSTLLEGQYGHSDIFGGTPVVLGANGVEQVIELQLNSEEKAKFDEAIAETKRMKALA
Sequence of Protein kinase 7 (PK7), Plasmodium falciparum 3D7 (PF3D7_0213400) (Q7YTF7 1-343): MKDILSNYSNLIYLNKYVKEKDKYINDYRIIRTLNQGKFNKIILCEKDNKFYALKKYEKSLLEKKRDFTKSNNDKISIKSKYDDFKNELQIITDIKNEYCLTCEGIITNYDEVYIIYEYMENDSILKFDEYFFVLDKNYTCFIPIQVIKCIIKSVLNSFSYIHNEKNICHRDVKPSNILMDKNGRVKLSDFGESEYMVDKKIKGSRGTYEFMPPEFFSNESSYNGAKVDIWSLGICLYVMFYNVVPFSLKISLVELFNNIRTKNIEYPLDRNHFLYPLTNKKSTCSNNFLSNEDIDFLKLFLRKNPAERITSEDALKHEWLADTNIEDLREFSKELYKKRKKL
Sequence of Plasmodium falciparum protein kinase 6 (PK6, PF3D7_1337100) (Q8IDW1 1-305): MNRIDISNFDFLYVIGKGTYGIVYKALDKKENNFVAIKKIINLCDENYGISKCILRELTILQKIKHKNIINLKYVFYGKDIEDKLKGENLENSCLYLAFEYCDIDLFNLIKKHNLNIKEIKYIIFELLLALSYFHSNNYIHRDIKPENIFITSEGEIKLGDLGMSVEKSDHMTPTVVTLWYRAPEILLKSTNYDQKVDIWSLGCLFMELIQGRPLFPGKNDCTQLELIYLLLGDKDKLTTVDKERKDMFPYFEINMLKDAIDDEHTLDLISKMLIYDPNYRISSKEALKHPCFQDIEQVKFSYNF

For `Clc1ccc(OC2CCC(Cn3ccnc3)(c3ccc(Cl)cc3Cl)CC2)c(Cl)c1` (centres undefined), the growth inhibition [1] was 86% (active), the inhibition [2] was 4% and the inhibition [3] was -4%. The growth inhibition [4] was 98% (active), the outcome [5] was “inactive” and the outcome [6] was “inactive”. For the same compound, the outcome [7] was “inactive” and the outcome [8] was “inactive”.

For `COC(=O)c1cccc(C#CCCOCCCCCCNC[C@H](O)c2cc(Cl)c(N)c(Cl)c2)c1`, the growth inhibition [1] was 88% (active), the inhibition [2] was 12% and the inhibition [3] was -3%. The growth inhibition [4] was 97% (active), the outcome [5] was “inactive” and the outcome [6] was “inactive”. The outcome [7] was “inactive” and the outcome [8] was “inactive”.

With `COc1cccc(C(C)(C)NC[C@@H](O)[C@H](Cc2ccccc2)NC(=O)c2cc(C3CCCC3)cc(N3CCCCS3(=O)=O)c2F)c1` the growth inhibition [1] was 99% (active), the inhibition [2] was 16% and the inhibition [3] was 7%. For the same compound, the growth inhibition [4] was 99% (active), the outcome [5] was “inactive” and the outcome [6] was “inactive”. The outcome [7] was “inactive” and the outcome [8] was “inactive”.
